Bioassay records as filed in PubChem.
Only a selection was taken, and hits are over-represented in it overall.
LmPK inhibitor: blocks Leishmania mexicana pyruvate kinase activity; Q27686; purified LmPK, Kinase-Glo ATP luminescence, 1 h; Potency, µM (top dose mostly 57.5 µM), for the others: top-dose activity change, negative = inhibition, actives largely listed as inhibitors; 290,000 compounds, 0.37% hits; AID 1721; also: potency is read from the fitted curve at half-maximal effect; % is scaled to controls: 0 for no effect and ±100 for the full control effect
Target sequence (Q27686 whole entry, looked up): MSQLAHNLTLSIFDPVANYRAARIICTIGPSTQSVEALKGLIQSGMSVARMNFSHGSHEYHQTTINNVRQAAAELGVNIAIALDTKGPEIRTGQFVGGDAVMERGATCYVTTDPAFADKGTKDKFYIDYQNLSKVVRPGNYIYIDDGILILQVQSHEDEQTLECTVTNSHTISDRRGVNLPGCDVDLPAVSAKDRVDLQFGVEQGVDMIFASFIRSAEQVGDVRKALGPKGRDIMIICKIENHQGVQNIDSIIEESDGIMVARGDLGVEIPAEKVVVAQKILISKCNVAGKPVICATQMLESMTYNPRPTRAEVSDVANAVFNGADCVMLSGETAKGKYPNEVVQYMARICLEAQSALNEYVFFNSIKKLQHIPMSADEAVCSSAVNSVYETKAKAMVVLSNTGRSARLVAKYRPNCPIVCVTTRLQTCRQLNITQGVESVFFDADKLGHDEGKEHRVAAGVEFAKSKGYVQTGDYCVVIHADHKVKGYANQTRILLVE
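0.1 nM LmPK, 0.5 mM PEP, 0.1 mM ADP; 50 mM imidazole pH 7.2, 7 mM MgCl2, 50 mM KCl; 1 h RT. Kinase-Glo luminescence readout, normalized to no-enzyme (full inhibition) and uninhibited wells.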
SARS PLP yeast: blocks SARS-CoV papain-like protease in a yeast assay | S. cerevisiae expressing SARS-CoV PLpro, growth rescue | Potency, µM (series often up to 32.9 µM), for the others: at the highest dose activity, positive = growth rescue, hits mostly activators | 330,000 compounds, 0.19% hits; calls by dose curve; also: potency is read from the fitted curve at half-maximal effect; 0% is about no effect; nearly all actives have a fitted effect of over 55% in size
Shiga inhibitor: inhibitors of Shiga toxin in Vero cells. Vero cells, Shiga toxin protein synthesis inhibition reporter. inhibition, % at 38.7 µM. 290,000 compounds, 9.2% hits. AID 2315; in the data active = inhibition mostly above about 28%, no sharp cut-off; inactive = mostly below about 43%; also: 0% is about no effect
CHX counter: affects cycloheximide protein synthesis inhibition readout, counter-screen. cell reporter, cycloheximide protein synthesis inhibition counterscreen. max response, %. 300,000 compounds, 12% hits. AID 2314; in the data active = max response mostly above about 13%, no sharp cut-off; inactive = mostly below about 14%; also: read at 38.3 µM for the half of the compounds with a filed dose; 0% is about no effect
NS1 inh: inhibitors of influenza NS1 protein function; Potency, µM (titrated, usually from 46.1 µM), for the others: at the highest dose activity, positive = more growth; 270,000 compounds, 0.4% hits; AID 2326; calls by dose curve; also: potency is read from the fitted curve at half-maximal effect; actives are rising curves; nearly all actives have a fitted effect of over 50% in size
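In this qHTS, NS1 from influenza A is expressed in budding yeast, where it slows growth. Cells are switched from glucose to 2% galactose medium (pH 6.0, -URA), treated with compound, and growth recovery is read at OD600.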
TbPYK inhibitor: blocks Trypanosoma brucei pyruvate kinase. TbPYK enzyme, Kinase-Glo Plus ATP luminescence, 45 min. Potency, µM (top dose mostly 76.8 µM), for inactives: at the top dose activity, negative = inhibition, actives largely listed as inhibitors. 410,000 compounds, 0.12% hits. Q57TT1; also: potency is read from the fitted curve at half-maximal effect; % is scaled to controls: 0 for no effect and ±100 for the full control effect; nearly all actives have a fitted effect of over 50% in size
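Activity of T. brucei pyruvate kinase was followed by Kinase-Glo Plus luminescence after the enzyme reacted 45 min at room temperature with 130 uM ADP (final) and substrate. Test compounds were added before ADP at multiple concentrations.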
Numbers without * were called inactive; u = inconclusive; x = no result given. Unless noted, calls follow the shape of the dose curve; as a rule, active = well fitted curve in the direction sought with a large enough effect; inconclusive = small, poorly fitted or top-dose-only effect, or another doubt; inactive = no such curve, though single readings can be large; an effect the other way counts as inactive or inconclusive.

SMILES | LmPK inhibitor | SARS PLP yeast | Shiga inhibitor | CHX counter | NS1 inh | TbPYK inhibitor
Cc1cccc(NC(=S)NNC(=O)c2nn(C)cc2Cl)c1 | 2.1% | -2.6% | 34.3 | 24.8* | 1.0% | -17.3%
CSc1ccccc1NC(=O)c1ccc(Br)o1 | -18.3% | -9.5% | 45.0* | 35.8* | -10.5% | -0.5%
Cc1ccc(N2CCN(C(=O)c3c(C)oc4ncn(CC(C)C)c(=O)c34)CC2)c(C)c1 | x | x | x | x | x | -1.4%
COc1cccc(NC(=O)C(=O)c2cn(CC(=O)N3CCCC3)c3ccccc23)c1 | -2.9% | 17.1% | 29.1* | 16.7* | 25.4% | -4.4%
CC1CN(c2nc3ccccc3nc2C(C#N)C(=O)NC2CCCCC2)CC(C)O1 (centres undefined) | -0.9% | 8.3% | 19.2 | 18.7* | -25.1% | x
O=C(Nc1ccc(-c2cn3ccsc3n2)cc1)C1CC1 | -25.8% | -12.9% | 42.5* | 61.2* | -50.0% | -4.8%
COc1cc(NC(=S)Nc2ccc(N(C)C(C)=O)cc2)cc(OC)c1 | 1.4% | -1.7% | -19.0 | -2.7 | 2.5% | 5.8%
Cc1cnc(NC(=O)c2cc3c(s2)CCCC3)s1 | -12.4% | -6.3% | 60.6* | 40.4* | -4.2% | -11.3%
O=C(Cc1ccccc1F)c1ccc(O)cc1O | 2.3% | 2.3% | 21.4 | 10.4 | -32.9% | -2.9%
Cc1ccc(N/C=C2/Sc3ccccc3NC2=O)cc1 | -2.4% | 0.1% | 70.2* | 45.2* | 0.1% | -1.0%
Oc1cc2cc(CCN3CCN(c4nsc5ccccc45)CC3)c(Cl)cc2[nH]1 | x | x | x | x | x | 0.8%
CN(C)c1ccc(/C=C2\C(=N)N3C(=NC2=O)Sc2cc(S(C)(=O)=O)ccc23)cc1 | 4.8% | 1.5% | -3.3 | -3.5 | 6.1% | x
N=C(N)c1ccc(OCCCOc2ccc(C(=N)N)cc2Br)c(Br)c1 | x | x | x | x | x | -0.9%
COc1ccccc1-c1coc2c(CN3CCOCC3)c(O)ccc2c1=O | -4.7% | -0.3% | 8.0 | -1.0 | 14.1% | 1.5%
O=C(NCCc1ccccn1)C(F)(F)C(F)(F)C(F)(F)C(F)(F)C(F)(F)C(F)F | 4.4% | 5.2% | -5.0 | 14.5* | 5.9% | -2.2%
Nc1nnn(CC(=O)N/N=C/C=C/c2ccccc2)n1 | 1.6% | 2.0% | 58.3* | 21.4* | 4.8% | 0.8%
COc1ccccc1NS(=O)(=O)c1cccc(C(=O)N/N=C/c2ccc3c(c2)OCCO3)c1 | 0.7% | -6.3% | 52.6* | 28.0* | 3.1% | 37.7%
Nc1nc(Nc2ccccc2)nc2ccccc12 | 15.8µM* | -17.3% | 56.2 | 28.2 | -34.5% | -23.3%
CCn1cc(SCC(=O)NCC2CCCO2)c2ccccc21 (centres undefined) | -1.4% | -0.7% | 2.9 | 6.6* | -49.1% | -10.5%
O=C(CSc1nnnn1C1CCCCC1)NCCc1ccccc1 | 5.0% | 4.6% | 42.4* | 62.3* | -61.4% | 4.8%
Cc1ccc(N(C)S(=O)(=O)c2cccc(C(=O)OCC(=O)c3c(N)n(C)c(=O)n(C)c3=O)c2)cc1 | x | -15.9% | x | x | x | 1.7%
Cc1cc(C(=O)N/N=C/c2ccc3c(c2)OCO3)c(C)o1 | 14.1µM* | -3.5% | 54.8* | 42.3* | -8.4% | 3.8%
COC(=O)c1ccc(COc2ccc(C(C)(C)C)cc2)o1 | 5.7% | -3.8% | 145.5* | 90.1* | -11.4% | 1.2%
O=C(Nc1ccc2c(c1)CCC2)c1ccc(Cl)nc1 | -2.1% | -2.8% | 64.2* | 59.0* | x | -4.6%
CCCCCCCCCCCC(=O)OCC(O)C1OCC(O)C1O (centres undefined) | x | x | x | x | x | 1.5%
SMILES | LmPK inhibitor | SARS PLP yeast | Shiga inhibitor | CHX counter | NS1 inh | TbPYK inhibitor
COCCCC1CCN(C(=O)C2CCC(=O)N(CCc3ccccc3)C2)CC1 (centres undefined) | -0.3% | 7.2% | 55.7* | 45.7* | -3.8% | 0.7%
Cc1nnc(SCC(=O)Nc2nc(-c3ccccc3)cs2)n1N | 1.6% | 4.4% | 10.1 | 8.6 | u | 2.5%
Cc1cccc(CSc2nnc3[nH]c(=O)cc(-c4ccccc4)n23)c1 | x | x | x | x | x | 7.3%
O=C(CSc1ccccn1)N/N=C/C=C/c1ccccc1 | 8.6% | -24.6% | 89.7* | 32.4* | 2.3% | 2.1%
O=C1/C(=C\c2ccc(-c3ccccc3[N+](=O)[O-])o2)C(c2ccccc2)=NN1c1ccccc1 | -10.9% | -6.8% | -0.3 | 1.6 | 8.3% | -3.4%
COc1ccc(/C=C/C(=O)c2cc(Cl)ccc2O)c(OC)c1 | -3.2% | -1.1% | 49.5* | 24.6* | -1.1% | 3.4%
Cc1cc(OCc2cc(C(=O)N(C)Cc3nonc3C)no2)cc(C)c1Cl | 4.6% | -29.8% | -2.2 | 11.1 | -33.8% | -1.6%
c1ccc2c(c1)ncn2CCCCOc1ccc2c(c1)CCC2 | -3.6% | -10.5% | 36.9 | 18.0* | -170.4% | 32.9%
COc1ccc(NC(=O)CN2CCC(C)CC2)c([N+](=O)[O-])c1 | 0.2% | 1.5% | 33.4 | 21.9* | 2.1% | -3.7%
COC(=O)c1ccc(COc2ccccc2[N+](=O)[O-])o1 | -0.2% | -9.0% | 72.7* | 45.3* | -13.4% | 2.7%
COc1ccc(NC(=O)Nc2cccc3c2O[C@H](CN(C)C(=O)Nc2ccc4c(c2)OCO4)[C@@H](C)CN([C@H](C)CO)C3=O)cc1 | x | 11.1% | x | x | x | 2.6%
CCOC(=O)C1CCCN(C(=S)NC(=O)c2cc(Br)ccc2Cl)C1 (centres undefined) | x | 4.7% | x | x | x | -7.2%
CCOC(=O)N1CCN(C(=O)c2ccccc2NC(C)=O)CC1 | -0.1% | 0.1% | 71.9 | 24.0* | 3.1% | 3.8%
COc1ccc(C(c2sc3ncnn3c2O)N2CCN(c3ccccc3F)CC2)cc1OC (centres undefined) | -1.2% | -1.1% | 9.1 | 20.3* | 4.3% | 1.0%
COc1ccccc1NC(=O)Nc1ccc(Br)cn1 | -6.1% | 2.6% | 5.4 | -4.5 | -14.9% | -11.1%
Cc1cc(NC(=O)CSc2nc(=O)n(CCCN(C)C)c3c2CCCC3)no1 | x | -0.1% | x | x | x | 3.3%
COc1ccc(-c2ccoc2)cc1C1C2C=CCC(C)C2C(=O)N1Cc1ccccc1 (centres undefined) | x | x | -1.6 | 6.0 | x | x
CS(=O)(=O)N(CC(=O)Nc1ccc2c(c1)OCCO2)Cc1ccc(Cl)cc1 | -0.7% | 5.0% | 33.3* | 21.8* | -11.2% | -1.9%
S=C(Nc1ccccc1)Nc1ccccc1-n1cccc1 | -0.3% | 0.4% | 27.8 | 22.3* | -0.9% | -11.8%
O=c1c2cc(Br)ccc2[nH]c(=S)n1Cc1ccccc1 | 0.5% | -1.6% | -12.1 | 7.0 | -0.7% | -3.0%
CCCc1ccc(OCc2ccc(C(=O)N3CCSCC3)o2)cc1 | 1.2% | -2.8% | 155.8* | 85.8* | -7.0% | 0.7%
Cc1cccc(C)c1OCc1cc(C(=O)N(Cc2nccn2C)C(C)C)no1 | 0.5% | 0.4% | 25.0 | 19.3* | -12.7% | 4.0%
O=C(O)COc1c(-c2ccco2)oc2ccccc2c1=O | 4.4% | -2.3% | 21.0 | 7.4 | x | 6.9%
O=C(NCCOc1ccc(Cl)cc1)c1ccc2ccccc2n1 | 3.5% | -2.3% | 33.1 | 9.3* | -46.7% | -2.6%
CC1CC(C)(C)NC(=S)N1CC(=O)NCc1ccc(F)cc1 (centres undefined) | -11.4% | 3.0% | -19.4 | 9.9 | x | -16.5%
